Parameters in all cases: scale not given: direction of the effect not stated beside the values
The target of experiment [1] is Protein translocase subunit SecA (Escherichia coli (strain K12)) (UniProt P10408). As to the kind of experiment: Assay to Identify E. coli SecA ATPase Inhibitors. Particulars: 30 µM. It is filed as functional.
In experiment [2] the target is T1, Ubiquitin-activating enzyme e1, putative (Leishmania donovani (strain BPK282A1)) (UniProt E9BSI1).
T1 sequence (whole entry): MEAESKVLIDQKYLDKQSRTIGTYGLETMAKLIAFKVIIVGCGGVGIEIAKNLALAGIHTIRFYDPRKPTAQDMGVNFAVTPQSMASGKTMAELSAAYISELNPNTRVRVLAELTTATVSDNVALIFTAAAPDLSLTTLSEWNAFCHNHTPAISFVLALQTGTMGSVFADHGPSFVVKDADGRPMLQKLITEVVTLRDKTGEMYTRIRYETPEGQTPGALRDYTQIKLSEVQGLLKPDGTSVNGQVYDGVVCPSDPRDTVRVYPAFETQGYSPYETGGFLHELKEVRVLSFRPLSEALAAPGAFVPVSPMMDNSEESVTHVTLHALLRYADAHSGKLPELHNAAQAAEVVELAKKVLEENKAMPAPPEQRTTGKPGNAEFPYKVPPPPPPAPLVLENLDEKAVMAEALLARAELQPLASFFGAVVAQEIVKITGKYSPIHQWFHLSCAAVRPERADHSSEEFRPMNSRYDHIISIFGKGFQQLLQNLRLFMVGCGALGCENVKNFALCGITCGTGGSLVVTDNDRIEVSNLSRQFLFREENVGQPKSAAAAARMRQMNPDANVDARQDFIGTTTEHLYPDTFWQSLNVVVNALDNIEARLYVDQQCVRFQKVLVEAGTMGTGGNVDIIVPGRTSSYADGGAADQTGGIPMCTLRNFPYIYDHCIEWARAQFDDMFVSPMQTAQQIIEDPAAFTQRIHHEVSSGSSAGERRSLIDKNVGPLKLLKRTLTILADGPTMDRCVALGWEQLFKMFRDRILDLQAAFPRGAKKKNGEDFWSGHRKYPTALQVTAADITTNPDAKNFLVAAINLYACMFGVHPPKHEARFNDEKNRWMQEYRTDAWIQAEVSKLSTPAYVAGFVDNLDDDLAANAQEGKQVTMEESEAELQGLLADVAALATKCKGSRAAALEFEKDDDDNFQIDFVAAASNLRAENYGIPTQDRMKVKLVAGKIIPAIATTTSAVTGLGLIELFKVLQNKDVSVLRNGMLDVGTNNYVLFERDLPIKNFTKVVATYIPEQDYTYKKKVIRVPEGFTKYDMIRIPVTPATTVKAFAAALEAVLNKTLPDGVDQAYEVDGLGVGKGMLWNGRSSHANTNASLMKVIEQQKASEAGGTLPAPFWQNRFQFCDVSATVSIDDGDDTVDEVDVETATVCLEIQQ
As to the kind of experiment: Leishmania donovani Ubiquitin Activating Enzyme (LdE1). Type of experiment: functional. Particulars: 30 µM.

Experiment [3] addresses AMP-activated protein kinase, AMPK (Homo sapiens) (UniProt P54646+O43741+P54619+Q9UGJ0+Q9Y478+Q13131+Q9UGI9). Nature of the experiment: AMP-dependent Kinase enzyme assay. An in vitro enzyme assay that detects ADP turnover that is directly proportional to AMPK activity. This uses naive AMPK that is activated during the assay with MK-8722. Type of experiment: functional. Particulars: 30 µM.

The target of experiment [4] is Sialic acid-binding Ig-like lectin 9 (Homo sapiens) (UniProt Q9Y336). Nature of the experiment: Hs-Siglec9 ALPHAscreen SOP 20170721. Particulars: 10 µM. A general note: Bead proximity is the source of the signal in Alpha formats.
Another experiment concerns Trypanosoma cruzi. As to the kind of experiment: Trypanosoma cruzi phosphomannomutase and mannose-1-phosphate guanylyltransferase assay. It is filed as functional. Particulars: 10 µM.
Experiment [5] deals with T2, Arginase-2, mitochondrial (Homo sapiens) (UniProt P78540).
T2 sequence (whole entry): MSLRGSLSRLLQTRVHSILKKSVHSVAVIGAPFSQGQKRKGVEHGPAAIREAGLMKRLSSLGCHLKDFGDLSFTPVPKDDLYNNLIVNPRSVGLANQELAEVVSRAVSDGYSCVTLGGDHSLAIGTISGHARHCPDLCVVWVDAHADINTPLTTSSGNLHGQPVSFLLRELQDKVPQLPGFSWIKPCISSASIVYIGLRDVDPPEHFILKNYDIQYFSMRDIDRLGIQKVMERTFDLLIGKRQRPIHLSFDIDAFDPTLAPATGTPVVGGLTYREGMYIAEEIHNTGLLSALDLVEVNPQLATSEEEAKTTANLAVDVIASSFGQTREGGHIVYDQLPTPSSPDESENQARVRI
Nature of the experiment: in vitro enzyme assay to detect the production of urea directly proportional to the activity of Arginase II. Also: in the data most compounds retested in dose-response had high values. Type of experiment: functional. Particulars: 33.3 µM.

Experiment [6] deals with T3, Proteasome subunit beta (Trypanosoma cruzi) (UniProt O96673).
T3 sequence (whole entry): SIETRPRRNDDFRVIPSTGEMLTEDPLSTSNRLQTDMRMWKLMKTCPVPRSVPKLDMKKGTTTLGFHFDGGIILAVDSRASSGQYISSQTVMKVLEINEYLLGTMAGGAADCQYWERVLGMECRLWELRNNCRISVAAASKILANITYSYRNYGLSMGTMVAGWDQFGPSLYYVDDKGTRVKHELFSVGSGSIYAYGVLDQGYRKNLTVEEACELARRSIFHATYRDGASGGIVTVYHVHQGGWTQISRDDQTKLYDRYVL
As to the kind of experiment: Trypanosoma cruzi proteasome chymotrypsin-like activity (TcProtChymo) assay. Also: in the data most compounds retested in dose-response had high values. Type of experiment: functional. Particulars: 9.37 µM.

The test system of a further experiment is N/A. As to the kind of experiment: Trypanosoma cruzi proteasome luciferase counter-screen. Type of experiment: functional. Particulars: 9.37 µM. (Counterscreens check selectivity or assay interference.)
The species entered for the next experiment is Homo sapiens. Nature of the experiment: To identify inhibition of the IFN signalling (Jak-Stat) pathway via expression of an eGFP reporter gene under the control of an IFN-stimulated response element (ISRE) containing MxA promoter. It is filed as functional. Particulars: 30 µM.
In experiment [7] the target is T4, Tyrosyl-tRNA synthetase, putative (Trypanosoma cruzi (strain CL Brener)) (UniProt Q4DSP6).
T4 sequence (whole entry): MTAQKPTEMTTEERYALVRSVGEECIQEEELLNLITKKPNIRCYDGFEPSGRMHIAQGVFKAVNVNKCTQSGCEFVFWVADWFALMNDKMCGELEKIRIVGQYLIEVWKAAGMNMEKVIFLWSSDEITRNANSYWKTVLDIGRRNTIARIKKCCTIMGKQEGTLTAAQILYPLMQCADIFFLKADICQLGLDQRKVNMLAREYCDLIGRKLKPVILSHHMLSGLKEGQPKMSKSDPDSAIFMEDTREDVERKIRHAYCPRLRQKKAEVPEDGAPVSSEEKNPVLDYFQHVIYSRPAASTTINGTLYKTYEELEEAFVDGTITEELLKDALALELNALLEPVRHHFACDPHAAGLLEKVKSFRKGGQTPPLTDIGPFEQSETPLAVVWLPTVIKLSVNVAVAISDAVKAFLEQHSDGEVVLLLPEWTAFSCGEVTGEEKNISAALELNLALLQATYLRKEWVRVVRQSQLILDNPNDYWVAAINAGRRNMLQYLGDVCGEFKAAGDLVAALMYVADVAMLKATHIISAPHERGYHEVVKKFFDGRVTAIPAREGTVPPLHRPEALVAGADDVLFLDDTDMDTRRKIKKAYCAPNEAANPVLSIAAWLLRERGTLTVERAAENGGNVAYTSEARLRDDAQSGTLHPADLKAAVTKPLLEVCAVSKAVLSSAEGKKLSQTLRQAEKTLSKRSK
Nature of the experiment: Trypanosoma cruzi tyrosyl tRNA synthetase (TcYRS) _High Tyrosine SOP. Also: in the data most compounds retested in dose-response had high values. Particulars: 30 µM. It is filed as functional.

In experiment [8] the target is T4, Tyrosyl-tRNA synthetase, putative (Trypanosoma cruzi (strain CL Brener)). Nature of the experiment: Trypanosoma cruzi tyrosyl tRNA synthetase (TcYRS) SOP. It is filed as functional. Particulars: 30 µM.
For experiment [9], the target named is Chromo domain-containing protein 1 (Saccharomyces cerevisiae (strain ATCC 204508 / S288c) (Baker's yeast)) (UniProt P32657). Nature of the experiment: ScCHD-1 Enzyme Inhibition Assay. Also: in the data most compounds retested in dose-response had high values. Type of experiment: functional. Particulars: 30 µM.

Where “and” joins values, the source holds several entries; their conditions need not be identical. Equal entries are not always repeated. For part of these data: Entries with a potency or affinity are not part of this list.

This note sets out measurements from ChEMBL document CHEMBL3988442, “University of Dundee, Small-Polar-MMV Screening Library” (2021).

Protein translocase subunit SecA (Escherichia coli (strain K12)), sequence (P10408 whole entry): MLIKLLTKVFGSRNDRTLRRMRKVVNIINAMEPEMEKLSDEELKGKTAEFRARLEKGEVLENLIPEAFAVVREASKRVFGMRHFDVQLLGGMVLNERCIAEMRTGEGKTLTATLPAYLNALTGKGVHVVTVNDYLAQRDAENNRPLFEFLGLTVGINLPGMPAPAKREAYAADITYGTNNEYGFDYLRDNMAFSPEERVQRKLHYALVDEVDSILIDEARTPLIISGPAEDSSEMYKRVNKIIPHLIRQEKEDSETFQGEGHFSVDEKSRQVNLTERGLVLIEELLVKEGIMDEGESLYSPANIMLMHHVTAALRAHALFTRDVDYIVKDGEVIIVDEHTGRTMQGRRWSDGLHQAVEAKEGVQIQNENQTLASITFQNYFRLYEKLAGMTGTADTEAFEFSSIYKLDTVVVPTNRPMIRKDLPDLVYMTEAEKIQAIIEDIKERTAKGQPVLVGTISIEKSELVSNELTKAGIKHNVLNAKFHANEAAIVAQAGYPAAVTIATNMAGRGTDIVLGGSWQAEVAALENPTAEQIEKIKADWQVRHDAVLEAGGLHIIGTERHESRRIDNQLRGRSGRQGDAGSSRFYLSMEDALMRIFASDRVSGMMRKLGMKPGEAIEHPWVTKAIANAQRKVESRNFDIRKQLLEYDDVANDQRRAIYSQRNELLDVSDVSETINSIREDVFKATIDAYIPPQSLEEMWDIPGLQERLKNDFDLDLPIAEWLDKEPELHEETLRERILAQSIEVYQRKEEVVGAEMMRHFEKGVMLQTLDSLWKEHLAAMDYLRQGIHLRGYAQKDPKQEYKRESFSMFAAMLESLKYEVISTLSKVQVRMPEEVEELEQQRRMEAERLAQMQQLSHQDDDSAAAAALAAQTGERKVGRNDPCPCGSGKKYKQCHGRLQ
Chromo domain-containing protein 1 (Saccharomyces cerevisiae (strain ATCC 204508 / S288c) (Baker's yeast)), sequence (P32657 whole entry, the tested form may be a part): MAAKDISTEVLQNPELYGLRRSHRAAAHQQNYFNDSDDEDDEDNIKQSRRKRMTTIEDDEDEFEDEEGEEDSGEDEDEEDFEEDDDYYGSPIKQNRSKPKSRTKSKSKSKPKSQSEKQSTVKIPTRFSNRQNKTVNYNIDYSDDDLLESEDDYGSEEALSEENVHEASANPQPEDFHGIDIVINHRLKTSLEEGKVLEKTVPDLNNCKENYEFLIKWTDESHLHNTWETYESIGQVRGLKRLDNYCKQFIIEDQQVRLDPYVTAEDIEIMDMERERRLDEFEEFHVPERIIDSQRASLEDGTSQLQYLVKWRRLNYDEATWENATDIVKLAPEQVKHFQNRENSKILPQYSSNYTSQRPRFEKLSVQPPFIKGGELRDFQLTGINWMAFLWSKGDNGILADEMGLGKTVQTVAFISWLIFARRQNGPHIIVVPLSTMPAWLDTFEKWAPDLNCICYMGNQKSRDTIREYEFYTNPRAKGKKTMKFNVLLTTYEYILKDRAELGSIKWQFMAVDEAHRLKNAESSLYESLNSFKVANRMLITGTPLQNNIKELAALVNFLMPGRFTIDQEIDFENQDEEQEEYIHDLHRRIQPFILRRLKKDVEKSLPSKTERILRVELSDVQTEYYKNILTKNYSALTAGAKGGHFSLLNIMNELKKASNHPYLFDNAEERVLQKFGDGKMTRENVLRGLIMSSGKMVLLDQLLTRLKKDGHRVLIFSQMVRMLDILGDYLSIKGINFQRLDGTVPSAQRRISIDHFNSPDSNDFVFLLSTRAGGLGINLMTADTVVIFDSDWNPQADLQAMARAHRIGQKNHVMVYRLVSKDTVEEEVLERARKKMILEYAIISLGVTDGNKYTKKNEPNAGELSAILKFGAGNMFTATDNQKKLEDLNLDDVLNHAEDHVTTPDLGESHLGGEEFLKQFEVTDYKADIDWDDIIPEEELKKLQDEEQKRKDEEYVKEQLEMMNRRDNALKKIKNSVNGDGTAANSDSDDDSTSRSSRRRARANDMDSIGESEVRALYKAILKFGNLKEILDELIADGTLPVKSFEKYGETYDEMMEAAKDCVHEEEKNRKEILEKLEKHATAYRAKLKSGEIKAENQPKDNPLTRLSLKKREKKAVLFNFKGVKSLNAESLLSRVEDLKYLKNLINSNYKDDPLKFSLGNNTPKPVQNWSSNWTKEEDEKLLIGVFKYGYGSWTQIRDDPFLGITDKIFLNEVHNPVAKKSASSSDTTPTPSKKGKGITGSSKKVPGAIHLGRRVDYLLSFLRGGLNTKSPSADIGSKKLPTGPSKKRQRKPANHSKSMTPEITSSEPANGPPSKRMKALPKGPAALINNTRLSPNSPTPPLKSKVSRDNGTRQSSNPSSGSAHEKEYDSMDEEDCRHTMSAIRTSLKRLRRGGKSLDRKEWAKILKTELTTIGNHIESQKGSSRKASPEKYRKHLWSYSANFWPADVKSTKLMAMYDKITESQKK
Sialic acid-binding Ig-like lectin 9 (Homo sapiens), sequence (Q9Y336 whole entry): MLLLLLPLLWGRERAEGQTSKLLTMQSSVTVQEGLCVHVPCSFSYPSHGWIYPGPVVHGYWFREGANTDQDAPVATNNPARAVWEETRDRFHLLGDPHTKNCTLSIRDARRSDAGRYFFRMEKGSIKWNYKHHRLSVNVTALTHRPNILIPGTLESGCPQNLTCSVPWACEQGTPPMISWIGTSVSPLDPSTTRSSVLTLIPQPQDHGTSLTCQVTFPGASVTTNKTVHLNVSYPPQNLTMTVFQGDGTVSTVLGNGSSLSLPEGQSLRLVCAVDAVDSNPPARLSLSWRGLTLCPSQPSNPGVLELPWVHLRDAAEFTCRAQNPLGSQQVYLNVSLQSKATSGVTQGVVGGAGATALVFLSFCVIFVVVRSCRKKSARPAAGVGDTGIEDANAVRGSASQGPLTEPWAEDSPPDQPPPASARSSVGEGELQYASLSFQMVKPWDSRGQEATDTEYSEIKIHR

For `Cc1cc(S(=O)(=O)Nc2cccc(-n3cccc3)c2)sc1C(=O)O`, the Percent Effect in experiment [1] is 1.39%; in experiment [2], 0%; in experiment [3] it was 12.1%; in experiment [4] it was 7.4%; with Trypanosoma cruzi, 4.99%; in experiment [5], -0.248%. For the same molecule, the Percent Effect in [6] was 36.5% and 37.6% and 37.3%; in the experiment with N/A it was 19.1% and 16.4%; in the experiment listed under Homo sapiens it was -6.8%; in experiment [7], -43%; in [8] it was -38.3%; in [9], 32.5%.
Take `CC(=O)NCC(=O)N1Cc2nccn2CC(CN2CCCC2)C1` (centres undefined): the Percent Effect in experiment [1] is -4.42%; in experiment [2] it was 5.41%; in [3] it was 1.1%; in [4], -2.08%; in the experiment with Trypanosoma cruzi, -5.77%; in experiment [5], 0.955%. Moreover, the Percent Effect is 19.6% in experiment [6]; 5.21% in the experiment listed under Homo sapiens; 6.49% in experiment [7]; 10.3% in experiment [8]; -0.00691% in [9].
`CCNC(=O)c1nnc2ccc(N3CCOCC3)cc2n1`: the Percent Effect is -7.02% in [1]; -1.33% in [2]; 58.5% in experiment [3]; 3.63% in [4]; -6.09% in the experiment on Trypanosoma cruzi; -3.7% in experiment [5]. The Percent Effect in [6] was 7.95%; in the experiment listed under Homo sapiens, 19.8%; in [7] it was 7.41%; in experiment [8], 7.69%; in experiment [9] it was -13.2%.
Turning to `O=C(c1cccc(S(=O)(=O)NCCCc2ccco2)c1)N1CCOCC1`, the Percent Effect in [1] was -4.29%; in experiment [2], 2.74%; in experiment [3] it was 6.53%; in experiment [4] it was -4.06%; with Trypanosoma cruzi, 1.37%; in experiment [5] it was 1.82%. Further, the Percent Effect was 5.86% in experiment [6]; -5.12% in the experiment filed under Homo sapiens; 7.53% in experiment [7]; 15% in [8]; -2.3% in experiment [9].
For `c1ccc2sc(N3CCOC(Cn4cccn4)C3)nc2c1` (centres undefined), the Percent Effect is -6.09% in experiment [1]; 13.5% in experiment [2]; -6.61% in [3]; 25.1% in [4]; 4.25% in the experiment with Trypanosoma cruzi; -6.41% in [5]. For the same molecule, the Percent Effect in [6] was 38.1% and 31.4% and 25.9%; in the experiment with N/A, 10.8% and 13.7%; in the experiment filed under Homo sapiens it was 17.4%; in [7], 8.37%; in experiment [8], 25.9%; in experiment [9], -17.7%.
For the molecule `CC(C)Oc1cc(N2C[C@@H](C)O[C@@H](C)C2)nc(N)n1`, the Percent Effect was -1.28% in experiment [1]; 8.11% in experiment [2]; -16.9% in experiment [3]; -0.905% in [4]; 0% in the experiment on Trypanosoma cruzi; -17.1% in [5]. For the same molecule, the Percent Effect in [6] was 12.8%; in the experiment filed under Homo sapiens, 3.78%; in experiment [7], 10.1%; in experiment [8] it was 12.2%; in experiment [9], -1.35%.
As to `CNC(=O)c1cnc(/C=C/c2ccc(OC)c(O)c2)s1`, the Percent Effect in experiment [1] was -3.24%; in experiment [2] it was 5.41%; in experiment [3], 32.5%; in [4], -3.93%; in the experiment on Trypanosoma cruzi, -5.27%; in experiment [5], 2.08%. For the same molecule, the Percent Effect was 31.5% and 31.2% and 35.7% in experiment [6]; 10.7% and 15.6% in the experiment on N/A; 16.4% in the experiment listed under Homo sapiens; 3.96% in experiment [7]; 6.1% in [8]; -1.59% in experiment [9].
Consider `COc1cc(C)nc(N2CCN(C(=O)CCc3nccs3)CC2)n1`, for which the Percent Effect in experiment [1] is -6.4%; in experiment [2], 0%; in experiment [3], 2.65%; in experiment [4] it was 3.42%; in the experiment on Trypanosoma cruzi, -5.6%; in [5] it was -3.33%. The Percent Effect in experiment [6] is 14.5%; in the experiment listed under Homo sapiens, 30.1%; in experiment [7], -2.65%; in experiment [8], 2.44%; in experiment [9], -4.19%.
As to `Cn1cc(-c2cnc(N3CCOCC3)nc2)cc1C(=O)O`, the Percent Effect in experiment [1] is -3.79%; in [2], 5.41%; in experiment [3], 2.15%; in [4], 1.49%; in the experiment on Trypanosoma cruzi it was 5.08%; in [5], 18.3%. The Percent Effect in experiment [6] is 100% (2×) and 98.7%; in the experiment on N/A, 97.4% and 97.5%; in the experiment filed under Homo sapiens, 5.61%; in experiment [7], 5.94%; in experiment [8] it was 11%; in [9] it was -7.1%.
Turning to `CCN(c1ccc(C(=O)NCCCN2CCOCC2)cc1)S(=O)(=O)CC`, the Percent Effect in experiment [1] was -3.73%; in [2], 10.5%; in experiment [3], -2.83%; in experiment [4], -8.52%; in the experiment on Trypanosoma cruzi, -6.33%; in experiment [5] it was 2.37%. In addition, the Percent Effect in [6] was 15.8%; in the experiment filed under Homo sapiens, -2.55%; in experiment [7], -1.06%; in experiment [8], -2.6%; in experiment [9], -5.76%.
